High-throughput results from PubChem BioAssay.
LDHA block – qHTS assay for inhibitors of human lactate dehydrogenase. purified LDHA, NADH/diaphorase-resazurin fluorescence; active compounds read low. activity change, % (values are at about 110 or 230 µM). 0.15% of 480,000 active; in the data active = activity change below about -30%; inconclusive = mostly about -25% to -30%;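 also: plate controls were DMSO wells for no effect and wells without enzyme for full effect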
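Human LDH5 (2 nM) was incubated with 0.06 mM NADH and 0.2 mM pyruvate for 5 min at room temperature in Tris pH 7.4. Remaining NADH was coupled through diaphorase/resazurin, and resorufin fluorescence was read at 0 and 20 min.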
Gal4-VP16 FLuc – VP16 counterscreen qHTS for inhibitors of ROR gamma transcriptional activity; Drosophila S2 Gal4-VP16 UAS-luciferase, luminescence, 20 h; Potency, µM (doses to about 53.6 µM), without a hit: at the highest dose activity, negative = inhibition, most hits filed as inhibitors; 3.5% of 310,000 active; AID 2546, 2010;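 also: Gal4-VP16 expression switched on by copper sulfate through the metallothionein promoter; potency is read from the fitted curve at half-maximal effect; nearly all actives have a fitted effect of over 50% in size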
IL-1B inflam inh – qHTS for Inhibitors of Inflammasome Signaling: IL-1-beta AlphaLISA Primary Screen; THP-1 LPS/ATP IL-1B secretion, AlphaLISA, 16 h; active compounds read low; activity change, % at 57.5 µM; 4.7% of 360,000 active; AID 743279, 2014; in the data active = activity change below about -50%; inconclusive = mostly about -30% to -49%
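THP-1 cells pretreated 1 hr with compounds (up to 57.5 uM final), then stimulated with LPS (250 ng/mL final) plus ATP (1.25 mM final); secreted IL-1B measured by AlphaLISA after 16 hr, decreased signal indicating inhibition.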
DT40 TDP1 no CPT – qHTS for Inhibitors of human tyrosyl-DNA phosphodiesterase 1 (TDP1): qHTS in cells in absence of CPT; DT40 Tdp1-/- hTDP1 cells, no CPT, ATP luminescence, 48 h; 15% of 420,000 active; Potency, µM (doses to about 46.2 µM), without a hit: top-dose activity change, negative = growth inhibition, most hits filed as inhibitors; AID 686978, 2013; also: potency is read from the fitted curve at half-maximal effect; nearly all actives have a fitted effect of over 55% in size
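A cellular qHTS used chicken DT40 cells lacking endogenous Tdp1 but carrying stably transfected human TDP1. Compounds were applied without camptothecin, and cell growth kinetics were judged by ATP-dependent luminescence after ≥48 hr.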
TDP1 cell CPT – qHTS for Inhibitors of human tyrosyl-DNA phosphodiesterase 1 (TDP1): qHTS in cells in presence of CPT | chicken DT40 Tdp1-/-;hTDP1 cells + 20 nM CPT, ATP luminescence, 48 h | Potency, µM (titrated, usually from 46.2 µM), for inactives: at the highest dose activity change, negative = growth inhibition, actives largely listed as inhibitors | 12% of 420,000 active; also: potency is read from the fitted curve at half-maximal effect; nearly all actives have a fitted effect of over 55% in size
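Chicken DT40 Tdp1-/- cells complemented with human TDP1, 400 cells/well, exposed to compounds plus 20 nM camptothecin for at least 48 h at 37 C; viability read as ATP content by CellTiter-Glo luminescence.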
RORgamma inh – qHTS for inhibitors of ROR gamma transcriptional activity; Nuclear receptor ROR-gamma (Mus musculus), P51450; Drosophila S2 Gal4-RORgamma UAS-luciferase reporter, 20 h; Potency, µM (doses to about 53.6 µM), for inactives: at the top dose activity change, negative = inhibition, most hits filed as inhibitors; 5.4% of 310,000 active; AID 2551, 2010; also: potency is read from the fitted curve at half-maximal effect; nearly all actives have a fitted effect of over 60% in size
Target sequence (P51450 whole entry, looked up, the tested form may be a part): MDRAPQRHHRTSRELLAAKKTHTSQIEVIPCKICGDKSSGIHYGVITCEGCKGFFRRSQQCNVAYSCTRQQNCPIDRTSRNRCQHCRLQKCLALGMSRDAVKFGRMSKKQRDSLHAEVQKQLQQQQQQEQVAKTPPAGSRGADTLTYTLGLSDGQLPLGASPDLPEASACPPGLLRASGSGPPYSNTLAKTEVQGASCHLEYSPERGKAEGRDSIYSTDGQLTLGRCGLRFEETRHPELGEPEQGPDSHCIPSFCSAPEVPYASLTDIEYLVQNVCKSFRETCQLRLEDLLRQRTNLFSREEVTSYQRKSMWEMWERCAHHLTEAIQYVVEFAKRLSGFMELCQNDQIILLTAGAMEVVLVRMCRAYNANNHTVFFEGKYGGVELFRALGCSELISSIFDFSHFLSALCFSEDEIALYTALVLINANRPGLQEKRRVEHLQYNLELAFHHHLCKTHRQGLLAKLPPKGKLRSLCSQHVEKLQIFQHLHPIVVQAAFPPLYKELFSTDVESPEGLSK
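ROR gamma transcriptional activity was tracked as Gal4-UAS luciferase output in stably transfected Drosophila Schneider cells, with compound added 1 hr before 700 uM copper sulfate induction and a 20 hr ambient-temperature incubation.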
* hit, by the source's call; i = inactive; ? = inconclusive; / = not tested or not shown. The list is not random: actives were taken first. Their share in the collection is about 18%. Unless noted, calls follow the shape of the dose curve; as a rule, active = well fitted curve in the direction sought with a large enough effect; inconclusive = small, poorly fitted or top-dose-only effect, or another doubt; inactive = no such curve, though single readings can be large; an effect the other way counts as inactive or inconclusive. Unless noted, % is scaled to controls: 0 for no effect and ±100 for the full control effect.

SMILES	LDHA block	Gal4-VP16 FLuc	IL-1B inflam inh	DT40 TDP1 no CPT	TDP1 cell CPT	RORgamma inh
O=C(NCc1ccccc1)C(c1cc2ccccc2o1)n1c(=O)c(-c2ccco2)nc2ccccc21 (stereo not given)	-3.2	/	3.6	?	?	/
CCOc1ccc(C(=O)c2oc3ccccc3c2NC(=O)c2nc(S(C)(=O)=O)ncc2Cl)cc1	-0.5	/	/	/	/	/
COC(=O)C1=CN(Cc2ccc(OC)cc2)C=C(C(=O)OC)C1c1ccccc1OC(C)C	1.0	/	/	/	/	/
O=C(c1cc(-c2ccccc2)nc2ccccc12)N(Cc1ccco1)C1CC1	-0.6	/	/	/	/	/
CCN1C(=O)[C@@H]2[C@@H](c3ccc(-c4ccc(F)cc4)cc3)N3CCCC[C@@]3(C(=O)OC)[C@@H]2C1=O	-1.9	/	10.6	23.1µM*	?	/
Cn1c(SCc2nc(N)nc(Nc3ccccc3)n2)nnc1C1CC1	3.4	/	/	/	/	/
CCn1cc(CN2CCCC(C(=O)c3ccc(-c4ccccc4)cc3)C2)cn1 (stereo not given)	-0.4	-7.0%	-90.3*	25.9µM*	?	17.9%
CCOC(=O)c1sc(-c2ccc(F)cc2)cc1NC(=O)Nc1ccccc1OC	-1.6	-0.1%	i	?	16.4µM*	-2.7%
CC1CCC(C(C)C)C(OC(=O)COC(=O)c2ccc(CSc3ccc(Cl)cc3)cc2)C1 (stereo not given)	3.2	/	/	/	/	/
COc1ccc(-n2c(/C=C/c3c(C)[nH]c4ccccc34)nc3ccccc3c2=O)cc1	-2.9	/	/	?	?	/
COc1ccc(C(=O)Nc2nc3ccccc3s2)cc1	-0.1	?	-11.5	?	-18.8%	5.01µM*
CN(c1ccccc1)S(=O)(=O)c1ccc(NC(=O)c2cc(=O)c3ccccc3o2)cc1	-2.0	/	/	16.4µM*	13µM*	/
CCn1c(=O)c(C(=O)Nc2nc3ccccc3[nH]2)c(O)c2ccccc21	-8.5	8.91µM*	25.1	2.59µM*	2.91µM*	11.2µM*
O=C(O)CNS(=O)(=O)c1cccs1	1.6	/	/	/	/	/
CCCN1Cc2cccc(C(=O)Nc3ccc(-c4nc5ccccc5[nH]4)cc3)c2C1=O	-0.8	-11.6%	-9.9	18.4µM*	?	?
Cc1ccc(NC(=O)CCN2CCN(Cc3ccccc3)CC2)cc1Br	5.2	/	/	/	/	/
COc1ccc(OC)c(NC(=O)C2CCCN(S(=O)(=O)c3cccc4cccnc34)C2)c1 (stereo not given)	-0.6	6.9%	?	13µM*	?	-2.4%
CC(C)(C)C(=O)Nc1nnc(Cc2ccccc2F)s1	-0.9	/	/	/	/	/
CC(C)(CO)CNc1ccn2nccc2n1	-1.6	/	-78.5*	?	13µM*	/
O=C(Cc1c[nH]c2ccccc12)Nc1cccc(C(=O)NC2CC2)c1	-4.8	/	/	/	/	/
CCN1CCN(c2nc3ccccc3nc2C(C#N)S(=O)(=O)c2ccc(Cl)cc2)CC1 (stereo not given)	-2.4	/	/	/	/	/
O=C(c1cccc(N2CCCN(Cc3ccccc3)C2=O)c1)N1CCOCC1	-8.9	/	/	/	/	/
CCCc1nc2oc3c(NCCCN(C)C)ncnc3c2c2c1CCCC2	2.2	?	/	?	?	?
Cc1ccc(S(=O)(=O)Oc2ccccc2/C=N/NC(=O)c2nn(C)cc2[N+](=O)[O-])cc1	-4.7	-13.6%	?	16.4µM*	?	82.6%
C#CCOc1nc2c(c(=O)n(C)c(=O)n2C)n1Cc1ccccc1Cl	0.4	/	/	/	/	/
SMILES	LDHA block	Gal4-VP16 FLuc	IL-1B inflam inh	DT40 TDP1 no CPT	TDP1 cell CPT	RORgamma inh
O=C(Nc1cccc2cccnc12)c1ccc(Cl)cc1	-2.2	4.9%	-17.4	-4.8%	-13.1%	-2.5%
CC(NC(=O)CSc1nc2sc3c(c2c(=O)n1-c1ccccc1)CCCC3)c1ccccc1 (stereo not given)	-1.9	-0.7%	35.8	?	6.51µM*	-7.9%
COc1ccccc1-c1nnc(SCc2nnc(C)o2)n1CCc1ccccc1	-4.2	/	/	/	/	/
Cc1ccc(NC(=O)C(=O)NCC(c2cccnc2)N2CCN(C)CC2)cc1F (stereo not given)	-14.6	/	/	-22.9%	-23.9%	/
O=c1c(O)c(-c2ccc(O)cc2)oc2cc(O)cc(O)c12	7.8	-23.7%	28.0	?	?	-24.7%
Cc1ccc(C(=O)C(CC(=O)c2ccc(C)c(C)c2)S(=O)(=O)c2ccc(C)cc2)cc1 (stereo not given)	-5.4	/	/	/	/	/
Cc1ccc(NC(=S)N(CCCN2CCN(C)CC2)Cc2cccs2)cc1C	-1.1	-5.4%	-60.8*	-28.2%	-10.2%	4.2%
O=C1CN(/N=C/c2ccc([N+](=O)[O-])o2)C(=O)N1	-4.4	-20.2%	13.5	16.4µM*	20.6µM*	-1.9%
CC(C1CC1)N(Cc1ccccc1)C(=S)Nc1ccccc1Cl (stereo not given)	-6.2	?	-15.2	-1.1%	-2.9%	10µM*
COc1ccc(CNC(=O)C2CC(C)=C(C)CC2C(=O)O)cc1OC (stereo not given)	-4.2	-13.3%	24.4	1.3µM*	1.3µM*	-23.1%
O=C(Nc1ccccc1Cl)C1(c2ccccc2)CC1(Cl)Cl (stereo not given)	-2.8	-16.1%	6.5	11.6µM*	-18.2%	14.4%
COc1cc(=O)[nH]c(SCC(=O)Nc2nc3c(s2)CCCC3)n1	2.8	-7.9%	43.9	?	23.1µM*	29.4%
O=C(NNC(=S)Nc1ccc(Cl)cc1Cl)c1ccncc1	-3.6	11.2µM*	-1.2	16.4µM*	-17.4%	?
CCC(C)(C)NC(=O)C1CCN(S(=O)(=O)c2c(C)noc2/C=C/c2ccc(C)cc2)CC1	-5.0	/	/	?	23.1µM*	/
CCOC(=O)C1=CN(c2ccc(F)cc2)C=C(C(=O)OCC)C1c1ccc2c(c1)OCO2	0.4	/	/	/	/	/
COc1ccc(C2CC(=O)c3cnc(NC(=O)c4ccccc4)nc3C2)c(OC)c1 (stereo not given)	3.9	-0.2%	0.0	7.31µM*	6.51µM*	11.3%
O=C(Nc1nc(-c2ccc(F)cc2)cs1)C1CCN(C(=O)c2ccc(F)cc2)CC1	0.2	/	-83.6*	5.8µM*	6.51µM*	/
CCn1c(=O)cc(SCC(=O)N2CCOCC2)c2ccccc21	-8.0	5.6%	-5.6	-20.1%	-15.9%	-37.2%
COC(=O)C1=C(C)N(Cc2ccccc2)C(=NCc2ccccc2)N[C@H]1c1cccc(F)c1	-4.7	-15.8%	0.0	8.2µM*	16.4µM*	?
CC(=O)C(=Cc1cccc(C#N)c1)C(=O)c1ccccc1	0.6	/	-117.7*	16.4µM*	16.4µM*	/
